Laboratory results taken from PubChem BioAssay (NCATS).
A number with no mark means an inactive call. Results filed as inconclusive are left out. A call without a number means that no potency is given here. Active and inactive are the calls of the source. The call rests on the fitted dose curve; in most records, active means well fitted curve in the direction sought with a large enough effect; inconclusive means small, poorly fitted or top-dose-only effect, or another doubt; inactive means no such curve, though single readings can be large; an effect the other way counts as inactive or inconclusive.

Tests used:
[1] = Primary qHTS for inhibitors of nuclear receptor binding SET domain protein 2 (NSD2) in an isogenic RCH-ACV NSD2 p.E1099K mutant (9B) (AID 1645876); further: nearly all actives have a fitted effect of over 70% in size; further: potency means the concentration at half of the fitted maximal effect
[2] = biological target: Glutathione peroxidase 1 (Homo sapiens) (UniProt P07203); experiment: Primary qHTS Assay for Inhibitors of Recombinant Selenoprotein Glutathione Peroxidase 1 (GPX1) (AID 1845191); further: nearly all actives have a fitted effect of over 65% in size
In short: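 Recombinant GPX1 (10 nM final) was preincubated with compound for 30 min at room temperature, then reacted with 1 mM GSH, 0.5 mM CHP, 0.5 mM NADPH and 100 nM glutathione reductase; NADPH fluorescence (340/450 nm) was read at 0 and 15 min.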

[3] = biological target: Phospholipid hydroperoxide glutathione peroxidase GPX4 (Homo sapiens) (UniProt P36969); experiment: Primary qHTS Assay for Inhibitors of Recombinant Selenoprotein Glutathione Peroxidase 4 (GPX4) (AID 1845192); further: nearly all actives have a fitted effect of over 65% in size
In short: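 GR-coupled readout: 100 nM GR, 1 mM GSH, 0.5 mM NADPH; NADPH fluorescence (ex 340/em 450 nm) read at t=0 and after 15 min RT. GPX4 200 nM, preincubated 30 min with compound; substrate 0.5 mM CHP.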

[4] = tested on: HaCat; experiment: Cytotoxic Profiling of Annotated Libraries Using Quantitative High-Throughput Screening (AID 1296008); conditions: Five cell lines viability, CellTiter-Glo ATP luminescence, 48-72 h; max response: active compounds read low; further: nearly all actives have a fitted effect of over 60% in size; further: potency means the concentration at half of the fitted maximal effect
In short: (§1)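 Compounds were pin-transferred onto cells and incubated 48 or 72 hr at 37 degree Celsius, 95% humidity. CellTiter-Glo was added, plates sat 10 min at room temperature, then ATP-coupled luminescence was imaged as the viability read-out.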

[5] = tested on: Zika virus NS2B-NS3 protease (unlinked complex); experiment: Primary screen GU Rhodamine qHTS for Zika virus inhibitors: Unlinked NS2B-NS3 protease assay (AID 1347159); further: nearly all actives have a fitted effect of over 60% in size
In short: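 Percent inhibition derives from the 15-min fluorescence change (ex 480, em 540 nm), normalized to no-enzyme and no-inhibitor wells. Reactions contained 25 nM NS2B-NS3 complex and 1.5 microM substrate in 10 mM Tris-HCl pH 8.0.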

[6] = tested on: Zika virus NS2B-NS3 protease (linked construct); experiment: Primary screen NINDS Rhodamine qHTS for Zika virus inhibitors (AID 1347160); further: nearly all actives have a fitted effect of over 55% in size
In short: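 In 10 mM Tris-HCl pH 8.0 containing 0.01% Tween 20, linked NS2B-NS3 protease (25 nM final) is exposed to test compounds for 15 min. Cleavage of 1.5 microM Rhodamine110 substrate is tracked by fluorescence over 15 min.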

[7] = biological target: Calcium and integrin-binding protein 1 (Homo sapiens) (UniProt Q99828); experiment: Primary qHTS for Identification of Calcium Integrin Binding Protein 1 (CIB1) Competitor (AID 1508620);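 further: GST tagged CIB1 binding a fluorescein labelled alphaIIb integrin peptide tracer; top concentration of the series differs between compounds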
In short: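 Fluorescence polarization competition: CIB1-GST (1 uM final) preincubated with compound 15 min at room temperature, then FITC-labeled alphaIIb peptide (100 nM final) added for another 15 min. Polarization read at Ex 480/Em 540.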

[8] = Primary qHTS for inhibitors of nuclear receptor binding SET domain protein 2 (NSD2) in an RCH-ACV wild type WT cells (2C) (AID 1645877); further: potency means the concentration at half of the fitted maximal effect; nearly all actives have a fitted effect of over 70% in size
[9] = biological target: Luciferin 4-monooxygenase (Photinus pyralis) (UniProt P08659); experiment: Primary firefly luciferase (FLuc) qHTS assay for identification of artifact compounds. (AID 1845220); conditions: outcome: dose series up to 54.1 µM unless noted; further: nearly all actives have a fitted effect of over 60% in size
In short: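 In this counter-screen for luciferase artifacts, test compounds met substrate (10 uM each luciferin and ATP) before 10 nM enzyme started the reaction. Light output was measured 5 min later.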

[10] = Primary fluorescence-based thiol-reactive (MSTI) qHTS assay for identification of artifact compounds. (AID 1845221);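 further: thiol-reactive compounds lower the probe fluorescence signal; nearly all actives have a fitted effect of over 65% in size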
In short: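 Compounds were incubated 1 h at room temperature in the dark with the MSTI probe (4 uM) in PBS pH 7.4, 2% DMSO. Signals were normalized between Acetyl-MSTI and MSTI.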

[11] = tested on: Nanoluciferase (engineered Oplophorus gracilirostris luciferase); experiment: Primary Nanoluciferase (NLuc) qHTS assay for identification of artifact compounds. (AID 1845222);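 further: NLuc secreted into diluted conditioned medium of S16 cells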
In short: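 Using secreted nanoluciferase in S16 culture medium (0.22 um filtered, 1:55 dilution), compounds were preincubated 15 min at RT. Signal was generated with Nano-Glo reagent (1:100) over 5 min.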

[12] = Primary redox qHTS assay for identification of artifact compounds. (AID 1845223)
In short: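 Amplex Red (25 uM) and HRP (250 mU/mL) in HBSS, with compounds for 15 min, then 250 uM DTT for 30 min, room temperature, dark. Fluorescence 525/598 nm read; normalized to DMSO and 10 uM DA3003; Hill fit.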

[13] = tested on: JEG-3; experiment: Primary qHTS to identify gynecologic anti-cancer compounds using libraries of approved drugs and bioactive compounds (AID 1345084); conditions: Gynecologic cancer cell panel viability, ATPlite luminescence, 48 h; series mostly up to 57.5 µM; further: nearly all actives have a fitted effect of over 55% in size
In short: (§2)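 Luminescence from the ATPlite ATP-monitoring reagent indicates viable cell number; lower signal means cytotoxicity. Cells received compound 16 h after seeding and were exposed for 48 h across five concentrations.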

[14] = tested on: CASKI; experiment: as above; conditions: Gynecologic cancer cell panel viability, ATPlite luminescence, 48 h; series mostly up to 57.5 µM
In short: as §2

[15] = tested on: OV90; experiment: as above; conditions: Gynecologic cancer cell panel viability, ATPlite luminescence, 48 h; series mostly up to 57.5 µM
In short: as §2

[16] = qHTS Assay for Identifying Gametocytocidal Compounds (AID 743244); further: potency means the concentration at half of the fitted maximal effect;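 on max response: actives lower the fluorescent signal which means gametocytes are killed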; conditions: P. falciparum 3D7 stage III-V gametocytes, alamarBlue, 72 h; max response: active compounds read low
In short: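 Compounds are pinned into medium, gametocytes (stage III–V, 3D7, 20,000 cells/well) added, and plates held 72 h at 37 °C in 5% CO2. AlamarBlue follows for 24 h before fluorescence reading.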

[17] = P-glycoprotein substrates identified in KB-8-5-11 adenocarcinoma cell line, qHTS therapeutic library screen (AID 1346987); further: nearly all actives have a fitted effect of over 65% in size; further: potency means the concentration at half of the fitted maximal effect
In short: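 P-gp-mediated resistance screen: KB-8-5-11 cells treated 72 h with compounds in dose-response. CellTiter-Glo viability.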

[18] = tested on: KB-3-1; experiment: Cytotoxic Profiling of Annotated Libraries Using Quantitative High-Throughput Screening (AID 1296008); conditions: Five cell lines viability, CellTiter-Glo ATP luminescence, 48-72 h; max response: active compounds read low; further: nearly all actives have a fitted effect of over 60% in size; further: potency means the concentration at half of the fitted maximal effect
In short: as §1

[19] = tested on: astro; experiment: Drug repurposing screens with cells derived from glioblastoma tumor samples (AID 1345199); conditions: viability, ATP luminescence, 48 h; series mostly up to 45.9 µM; further: nearly all actives have a fitted effect of over 40% in size; further: potency means the concentration at half of the fitted maximal effect
In short: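 Four patient lines of CD133+ GBM neurospheres were screened at several concentrations; hits were retested in those lines plus three slower-growing GBM lines, using 48-hour treatment and ATP-based viability.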

[20] = tested on: CRL-7250; experiment: qHTS assay to identify novel small-molecules to repurpose for Merkel cell carcinoma treatment (AID 1296009); conditions: MCC and control cell lines, CellTiter-Glo viability, 72 h; series mostly up to 92 µM; further: nearly all actives have a fitted effect of over 60% in size
In short: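 Cells exposed to NPC (8-point) and MIPE (11-point) compound dilutions for 72 hr at 37 degree celsius; viability read by CellTiter-Glo luminescence, normalized to no-cell and DMSO in-plate controls.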

Sequence of Calcium and integrin-binding protein 1 (Homo sapiens) (Q99828 whole entry, looked up): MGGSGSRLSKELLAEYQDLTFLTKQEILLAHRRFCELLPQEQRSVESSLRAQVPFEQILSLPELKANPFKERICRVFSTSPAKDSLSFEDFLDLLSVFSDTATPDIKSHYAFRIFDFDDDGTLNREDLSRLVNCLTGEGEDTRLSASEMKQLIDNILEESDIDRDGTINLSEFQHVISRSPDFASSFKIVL
Sequence of Phospholipid hydroperoxide glutathione peroxidase GPX4 (Homo sapiens) (P36969 whole entry, looked up): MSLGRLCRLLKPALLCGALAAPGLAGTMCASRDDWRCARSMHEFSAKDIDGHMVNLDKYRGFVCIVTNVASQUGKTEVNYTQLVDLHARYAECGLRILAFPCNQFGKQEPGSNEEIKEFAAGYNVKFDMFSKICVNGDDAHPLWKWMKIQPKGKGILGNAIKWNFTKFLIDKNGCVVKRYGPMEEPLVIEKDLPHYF
Sequence of Glutathione peroxidase 1 (Homo sapiens) (P07203 whole entry, looked up): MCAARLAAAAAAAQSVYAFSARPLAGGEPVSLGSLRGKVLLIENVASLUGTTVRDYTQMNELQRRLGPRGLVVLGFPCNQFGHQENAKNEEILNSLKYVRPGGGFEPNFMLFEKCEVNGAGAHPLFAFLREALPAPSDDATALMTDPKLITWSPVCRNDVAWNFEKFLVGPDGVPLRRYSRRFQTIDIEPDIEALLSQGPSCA

**Q.** Which Potency [1] does the source give for Cc1ncc(OC[C@@]2(c3cccc(F)c3)C[C@H]2C(=O)Nc2ccc(F)cn2)c(C)n1 here?
**A.** inactive

**Q.** And the Potency [2]?
**A.** inactive

**Q.** And the Potency [3]?
**A.** inactive

**Q.** What about the outcome [4] of the same molecule?
**A.** inactive

**Q.** Which results are given for C/C=C(/C)C(=O)O[C@H]1[C@@H]2[C@H](C)C(=O)O[C@@H]2C[C@@H](C)[C@@H]2C=CC(=O)[C@]21C?
**A.** Potency [5]: inactive; Potency [6]: inactive; Potency [7]: inactive; Potency [1]: 12.7 µM (active); Potency [8]: 10.1 µM (active); Potency [2]: inactive; Potency [3]: inactive; outcome [9]: inactive; Potency [10]: inactive; Potency [11]: inactive; Potency [12]: inactive; max response [4]: -11.7%; Potency [13]: inactive

**Q.** Which Potency [5] does the source give for C[C@@H]1Cc2c(Cl)cc(C(=O)N[C@@H](Cc3ccccc3)C(=O)O)c(O)c2C(=O)O1 here?
**A.** inactive

**Q.** And the Potency [6]?
**A.** inactive

**Q.** What about the Potency [1] of the same molecule?
**A.** 8.98 µM (active)

**Q.** And the Potency [8]?
**A.** 6.36 µM (active)

**Q.** And the outcome [9]?
**A.** inactive

**Q.** And the Potency [10]?
**A.** inactive

**Q.** And the Potency [11]?
**A.** inactive

**Q.** And the Potency [12]?
**A.** inactive

**Q.** What about the outcome [4] of the same molecule?
**A.** inactive

**Q.** What about the Potency [14] of the same molecule?
**A.** inactive

**Q.** And the Potency [13]?
**A.** inactive

**Q.** What about the Potency [15] of the same molecule?
**A.** inactive

**Q.** Which results are given for CC[C@H]1/C=C\C=C/C[C@@H](C)[C@H](O)[C@@](C)(O)C(=O)[C@@H](C)[C@H](O)[C@@H](C)C(=O)[C@@H](C)[C@H](O)[C@@H](C)/C=C\C(=O)O[C@@H]2[C@H](C)[C@H](CC1)O[C@]1(CC[C@H](C)[C@H](C[C@@H](C)O)O1)[C@H]2C?
**A.** Potency [6]: inactive; Potency [7]: inactive; Potency [1]: 0.742 µM (active); Potency [8]: 0.332 µM (active); Potency [2]: inactive; Potency [3]: inactive; outcome [9]: inactive; Potency [10]: inactive; Potency [11]: inactive; Potency [12]: inactive; Potency [14]: inactive; Potency [15]: inactive

**Q.** Which Potency [5] does the source give for CC1=CC(=O)[C@@H](O)[C@]2(C)C3[C@@H](O)[C@@H]4OC(=O)[C@@H]([C@H]4C)[C@]3(C)C(=O)[C@H](O)[C@@H]12 (some centres undefined) here?
**A.** inactive

**Q.** What about the Potency [6] of the same molecule?
**A.** inactive

**Q.** And the Potency [7]?
**A.** inactive

**Q.** And the Potency [2]?
**A.** inactive

**Q.** And the outcome [9]?
**A.** inactive

**Q.** And the Potency [10]?
**A.** inactive

**Q.** What about the Potency [11] of the same molecule?
**A.** inactive

**Q.** What about the Potency [12] of the same molecule?
**A.** inactive

**Q.** And the Potency [14]?
**A.** inactive

**Q.** What about the Potency [13] of the same molecule?
**A.** inactive

**Q.** What about the Potency [15] of the same molecule?
**A.** inactive

**Q.** What does the source list for CN1CCN=C(c2ccccc2)c2cc(Cl)ccc21?
**A.** max response [16]: 0.139%; Potency [17]: inactive; max response [18]: 8.16%; Potency [19]: inactive

**Q.** Which results are given for CCCSc1cc(OC)c(CCN)cc1OC?
**A.** Potency [17]: 20 µM (active); Potency [18]: 17.8 µM (active); Potency [19]: 31.6 µM (active)

**Q.** For CCC(=O)O[C@H]1[C@@H](N2CCCCC2)C[C@H]2[C@@H]3CC[C@H]4C[C@H](OC(C)=O)[C@@H](N5CCCCC5)C[C@]4(C)[C@H]3CC[C@@]21C, which Potency [17] is on record?
**A.** inactive

**Q.** What about the max response [18] of the same molecule?
**A.** -10.6%

**Q.** What about the Potency [19] of the same molecule?
**A.** inactive

**Q.** With O=C(O)CCCO as the molecule, how does the max response [16] read?
**A.** 2.34%

**Q.** And the Potency [17]?
**A.** inactive

**Q.** And the max response [18]?
**A.** 4.02%

**Q.** What about the Potency [19] of the same molecule?
**A.** inactive

**Q.** With Cc1ccc2c(c1)[C@]13CCCC[C@@H]1[C@H](C2)N(C)CC3 as the molecule, how does the max response [16] read?
**A.** -5.26%

**Q.** What about the Potency [17] of the same molecule?
**A.** inactive

**Q.** And the Potency [2]?
**A.** inactive

**Q.** And the max response [18]?
**A.** -5.13%

**Q.** What about the Potency [19] of the same molecule?
**A.** inactive

**Q.** For CCC(=O)O[C@](Cc1ccccc1)(c1ccccc1)[C@H](C)CN(C)C, which max response [16] is on record?
**A.** 0.382%

**Q.** And the Potency [17]?
**A.** 20 µM (active)

**Q.** What about the max response [18] of the same molecule?
**A.** 0.566%

**Q.** What about the Potency [19] of the same molecule?
**A.** inactive

**Q.** With O.O.O.O=C([O-])C(O)C(O)C(=O)[O-].O=C([O-])C(O)C(O)C(=O)[O-].[K+].[K+].[Sb].[Sb] (centres undefined) as the molecule, how does the Potency [16] read?
**A.** 708 nM (active)

**Q.** What about the Potency [17] of the same molecule?
**A.** 8.2 µM (active)

**Q.** What about the max response [18] of the same molecule?
**A.** -33.9%

**Q.** With O=C(O)c1cc(C(F)(F)F)ccc1N1CC[C@H](OCc2ccccn2)C1 as the molecule, how does the Potency [20] read?
**A.** inactive
